Results published in PubChem BioAssay AID651548 (Broad Institute, 2012).
Out of some 57,000 compounds screened, about 200 (0.35%) were called active.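 The calls were made as follows: active = mean inhibition of replicates at least 50% and every single replicate also reaching 50%; inconclusive = mean inhibition at least 50% but some replicate falls below 50%; inactive = mean inhibition under 50%.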 This excerpt belongs to a sample that is enriched for actives.

Each compound was assayed against Histone-lysine N-methyltransferase EZH2 (Homo sapiens) (UniProt Q15910) (assay: inhibition of PRC2 H3K27 methylation – biochemical, DELFIA time-resolved fluorescence, single point, primary screen (AID 651548;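 also: dimethyl H3K27 on biotinylated H3 21-44 peptide detected by antibody; plate controls were median neutral control wells for no effect and median positive control wells for full effect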)). Settings: DELFIA TRF, 1 h, at 12.5 µM, stronger effect = higher value.
Sequence of Histone-lysine N-methyltransferase EZH2 (Homo sapiens) (Q15910 whole entry, looked up): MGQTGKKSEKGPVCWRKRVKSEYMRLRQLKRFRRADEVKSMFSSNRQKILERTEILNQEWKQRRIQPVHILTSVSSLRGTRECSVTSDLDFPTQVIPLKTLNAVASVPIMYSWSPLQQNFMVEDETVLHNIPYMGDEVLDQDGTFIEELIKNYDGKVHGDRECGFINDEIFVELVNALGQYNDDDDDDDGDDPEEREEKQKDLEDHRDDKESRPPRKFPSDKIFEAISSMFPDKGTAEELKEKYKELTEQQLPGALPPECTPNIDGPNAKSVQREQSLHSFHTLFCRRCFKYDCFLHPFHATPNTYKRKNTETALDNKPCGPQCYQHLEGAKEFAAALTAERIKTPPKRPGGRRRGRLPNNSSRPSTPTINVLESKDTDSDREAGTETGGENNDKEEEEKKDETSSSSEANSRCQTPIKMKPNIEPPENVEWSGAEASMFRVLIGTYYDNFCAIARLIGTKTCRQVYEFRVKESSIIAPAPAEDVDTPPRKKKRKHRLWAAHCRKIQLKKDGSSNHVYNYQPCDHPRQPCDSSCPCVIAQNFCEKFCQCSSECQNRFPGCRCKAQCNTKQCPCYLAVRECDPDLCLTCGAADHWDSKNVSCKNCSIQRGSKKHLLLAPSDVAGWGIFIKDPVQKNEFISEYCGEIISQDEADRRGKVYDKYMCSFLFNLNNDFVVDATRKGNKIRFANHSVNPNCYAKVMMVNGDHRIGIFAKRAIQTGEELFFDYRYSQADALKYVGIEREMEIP

| Compound | inhibition |
| --- | --- |
| CCC(=O)N1C[C@H](C)[C@H](OC)CN(C)C(=O)c2ccc(NC(=O)c3cnccn3)cc2OC[C@@H]1C | 10.3% (inactive) |
| CC(C)NC(=O)N[C@@H]1CC[C@H](CCn2cc(-c3ccccc3)nn2)O[C@H]1CO | 6.84% (inactive) |
| CC1=CCC(C(C)(C)O[C@@H]2O[C@H](COC(=O)c3cc(O)c(O)c(O)c3)[C@@H](O)[C@H](O)[C@H]2O)CC1 (stereo partly drawn) | 91.8% (active) |
| C/C=C/c1ccc2c(c1)O[C@H](CN(C)C(=O)C1CCCCC1)[C@@H](C)CN([C@@H](C)CO)S2(=O)=O | 13.7% (inactive) |
| C[C@@H]1CN([C@H](C)CO)S(=O)(=O)c2ccc(-c3ccccc3)cc2O[C@H]1CN(C)C(=O)C1CCC1 | -4.42% (inactive) |
| CNC[C@H]1OCCCC[C@H](C)Oc2ccc(NS(C)(=O)=O)cc2C(=O)N([C@@H](C)CO)C[C@H]1C | 5.37% (inactive) |
| CN(C)CC(=O)N[C@H]1CC[C@@H](CCNC(=O)C2CCCC2)O[C@@H]1CO | 4.19% (inactive) |
| O=C(C[C@@H]1C=C[C@H](NC(=O)Nc2ccc(C(F)(F)F)cc2)[C@H](CO)O1)NCc1cccc(F)c1 | -12.8% (inactive) |
| COc1ccccc1NC(=O)N[C@H]1CC[C@@H](CC(=O)N[C@@H](C)c2ccccc2)O[C@H]1CO | -11.3% (inactive) |
| CCCNC(=O)Nc1ccc2c(c1)C(=O)N(C)C[C@H](OC)[C@H](C)CN(Cc1ccncc1)[C@H](C)CO2 | -16.3% (inactive) |
| CO[C@@H]1CN(C)C(=O)c2cc(NC(=O)c3ccc(F)cc3)ccc2OC[C@H](C)NC[C@@H]1C | 8.13% (inactive) |
| CCC(=O)Nc1ccc2c(c1)OC[C@H](C)N(CC1CCCCC1)C[C@@H](C)[C@H](OC)CN(C)C2=O | -10.4% (inactive) |
| O=C(Nc1ccccc1)N[C@H]1CC[C@H](CCNC(=O)c2ccccc2F)O[C@H]1CO | -1.66% (inactive) |
| CCC(=O)N1C[C@@H](C)[C@H](OC)CN(C)C(=O)c2ccc(NC(=O)c3cc(C)on3)cc2OC[C@H]1C | 7.38% (inactive) |
| O=C(C[C@@H]1C=C[C@@H](NC(=O)C2CC2)[C@H](CO)O1)NCCCN1CCOCC1 | -1.42% (inactive) |
| OC[C@H]1O[C@@H](OCc2ccccc2)[C@H](O[C@@H]2OC[C@](O)(CO)[C@H]2O)[C@@H](O)[C@@H]1O | 10.5% (inactive) |
| O=C(Nc1ccccc1F)N[C@@H]1CC[C@H](CCNC(=O)C2CC2)O[C@@H]1CO | -5.22% (inactive) |
| COc1ccc(CNC(=O)C[C@H]2CC[C@H](NC(=O)Nc3ccc4c(c3)OCO4)[C@H](CO)O2)cc1 | 13.2% (inactive) |
| COCC(=O)Nc1ccc2c(c1)OC[C@H](C)N(Cc1ccccc1OC)C[C@@H](C)[C@@H](OC)CN(C)C2=O | -9.26% (inactive) |
| CNC[C@@H]1Oc2cc(C#CC3(O)CCCC3)ccc2S(=O)(=O)N([C@@H](C)CO)C[C@H]1C | -0.413% (inactive) |
| CO[C@@H]1CN(C)C(=O)c2cc(NS(=O)(=O)c3ccc(Cl)cc3)ccc2OC[C@H](C)NC[C@@H]1C | 3.36% (inactive) |

| Compound | inhibition |
| --- | --- |
| C[C@H]1CN([C@@H](C)CO)S(=O)(=O)c2ccc(C#CC3CCCC3)cc2O[C@@H]1CN(C)C(=O)c1cccc(F)c1 | 14.8% (inactive) |
| C[C@@H]1CN([C@@H](C)CO)S(=O)(=O)c2ccc(C3=CCCCC3)cc2O[C@@H]1CN(C)C(=O)CN(C)C | -15.1% (inactive) |
| COc1cccc(-c2cnc3c(c2)C(=O)N([C@@H](C)CO)C[C@H](C)[C@H](CN(C)C(C)=O)O3)c1 | 1.62% (inactive) |
| Cc1ccccc1S(=O)(=O)NCC[C@@H]1CC[C@H](NC(=O)C2CC2)[C@@H](CO)O1 | -14.1% (inactive) |
| CN(C)Cc1cn(CC[C@H]2CC[C@H](NC(=O)Nc3ccccc3F)[C@@H](CO)O2)nn1 | 24.4% (inactive) |
| Cc1ccccc1S(=O)(=O)NCC[C@@H]1CC[C@@H](NS(=O)(=O)c2ccccc2C)[C@@H](CO)O1 | 6.69% (inactive) |
| CO[C@H]1CN(C)C(=O)c2ccc(NS(=O)(=O)c3cn(C)cn3)cc2OC[C@@H](C)N(C)C[C@@H]1C | -2.12% (inactive) |
| CCCNC(=O)Nc1ccc2c(c1)OC[C@H](C)N(Cc1ccccc1)C[C@H](C)[C@H](OC)CN(C)C2=O | -21.6% (inactive) |
| COc1cccc(S(=O)(=O)N[C@H]2C=C[C@H](CC(=O)NCc3ccc(Cl)cc3)O[C@@H]2CO)c1 | 7.24% (inactive) |
| CO[C@@H]1CN(C)C(=O)c2ccc(NC(=O)C3CC3)cc2OC[C@@H](C)N(Cc2ccncc2)C[C@@H]1C | 8.95% (inactive) |
| O=C(C[C@@H]1C=C[C@H](NC(=O)C2CCC2)[C@@H](CO)O1)NCC1CC1 | 10.5% (inactive) |
| CO[C@@H]1CN(C)C(=O)c2cc(NC(=O)c3cnccn3)ccc2OC[C@@H](C)N(C(=O)C2CC2)C[C@@H]1C | 3.91% (inactive) |
| C[C@@H]1CN([C@H](C)CO)S(=O)(=O)c2ccc(C#CC3(O)CCCC3)cc2O[C@@H]1CN(C)C(=O)c1cccnc1 | 5.12% (inactive) |
| C[C@@H]1CN([C@H](C)CO)S(=O)(=O)c2ccc(C#CCN(C)C)cc2O[C@@H]1CN(C)C(=O)C1CCCCC1 | 1.46% (inactive) |
| C[C@@H](NC(=O)C[C@@H]1C[C@@H]2c3cc(NC(=O)c4cccnc4)ccc3O[C@@H]2[C@H](CO)O1)c1ccccc1 | 4.89% (inactive) |
| O=C(Nc1ccccc1F)N[C@H]1C=C[C@H](CC(=O)N2CCCCC2)O[C@H]1CO | 11.6% (inactive) |
| CO[C@@H](CN(C)S(=O)(=O)c1ccc(C)cc1)[C@@H](C)CN([C@@H](C)CO)S(=O)(=O)c1cccc(Cl)c1 | 9.64% (inactive) |
| O=C(C[C@H]1C[C@H]2c3cc(NC(=O)C4CCC4)ccc3O[C@H]2[C@@H](CO)O1)NCc1ccc(Cl)cc1 | -2.37% (inactive) |
| O=C(N[C@@H]1CC[C@@H](CCNS(=O)(=O)Cc2ccccc2)O[C@@H]1CO)c1ccccc1F | -4.43% (inactive) |
| O=C(CCN1CCCCC1)N[C@H]1CC[C@H](CCNS(=O)(=O)c2ccc(F)cc2)O[C@@H]1CO | 4.74% (inactive) |
| O=C(Nc1ccccc1)Nc1ccc2c(c1)[C@@H]1C[C@@H](CC(=O)N3CCCCC3)O[C@H](CO)[C@@H]1O2 | -1.6% (inactive) |

| Compound | inhibition |
| --- | --- |
| C/C=C/c1ccc2c(c1)O[C@@H](CN(C)C(=O)NC1CCCC1)[C@@H](C)CN([C@H](C)CO)S2(=O)=O | 10.7% (inactive) |
| O=C(CCCCCC(=O)Nc1ccccc1O)N/N=C/c1ccc(I)cc1 | 14.9% (inactive) |
| CCCN(C)C[C@H]1OCCCC[C@H](C)Oc2ccc(NS(=O)(=O)c3ccc(C)cc3)cc2C(=O)N([C@@H](C)CO)C[C@H]1C | -43.7% (inactive) |
| COc1cccc(S(=O)(=O)N[C@H]2C=C[C@@H](CC(=O)NCc3ccc(F)cc3)O[C@@H]2CO)c1 | 13.3% (inactive) |
| COc1cccc(NC(=O)N[C@@H]2C=C[C@H](CC(=O)NCc3ccccn3)O[C@H]2CO)c1 | -2.05% (inactive) |
| COc1ccccc1C(=O)Nc1ccc2c(c1)C(=O)N(C)C[C@@H](OC)[C@@H](C)CN(C)[C@H](C)CO2 | 1.85% (inactive) |
| COc1cccc(S(=O)(=O)N[C@@H]2C=C[C@H](CC(=O)NC3CCC3)O[C@H]2CO)c1 | 4.61% (inactive) |
| CO[C@H]1CN(C)C(=O)c2cc(NC(=O)NC(C)C)ccc2OC[C@@H](C)NC[C@@H]1C | 4.41% (inactive) |
| O=C(C[C@@H]1CC[C@H](NC(=O)Nc2ccc(F)cc2)[C@H](CO)O1)NCc1ccccn1 | -0.96% (inactive) |
| CN(C)CC(=O)N[C@@H]1CC[C@@H](CCn2cc(C3CC3)nn2)O[C@H]1CO | -8.32% (inactive) |
| CO[C@H]1CN(C)C(=O)c2cc(NS(=O)(=O)CC(F)(F)F)ccc2OC[C@H](C)N(C(=O)c2ccc3c(c2)OCO3)C[C@H]1C | 13% (inactive) |
| CO[C@H]1CN(C)C(=O)c2cc(NS(=O)(=O)c3ccccc3)ccc2OC[C@H](C)NC[C@@H]1C | 3.07% (inactive) |
| O=C(C[C@H]1C=C[C@H](NC(=O)c2cnccn2)[C@@H](CO)O1)NCc1ccccc1F | 4.44% (inactive) |
| O=C(Nc1ccccc1F)N[C@@H]1C=C[C@H](CC(=O)N2CCCCC2)O[C@@H]1CO | -6.07% (inactive) |
| COCC(=O)N(C)C[C@@H]1Oc2ncc(-c3ccccc3OC)cc2C(=O)N([C@@H](C)CO)C[C@@H]1C | 16.6% (inactive) |
| O=C(Nc1ccccc1)N[C@@H]1CC[C@H](CCn2cc(C3(O)CCCC3)nn2)O[C@@H]1CO | -9.38% (inactive) |
| CO[C@@H]1CN(C)C(=O)c2ccc(NC(=O)c3ccccn3)cc2OC[C@@H](C)N(C(=O)C2CCCCC2)C[C@H]1C | -0.858% (inactive) |
| CC(C)NC(=O)Nc1ccc2c(c1)CC(=O)N([C@H](C)CO)C[C@H](C)[C@@H](CN(C)C(=O)Nc1ccc(F)cc1)O2 | -14.2% (inactive) |
| COc1cccc(-c2ccc3c(c2)O[C@H](CN(C)C(=O)c2ccccc2F)[C@@H](C)CN([C@@H](C)CO)S3(=O)=O)c1 | 0.0695% (inactive) |
| CCCNC(=O)N(C)C[C@H]1Oc2cc(-c3ccncc3)ccc2S(=O)(=O)N([C@H](C)CO)C[C@@H]1C | 2.1% (inactive) |
| CO[C@H]1CN(C)C(=O)c2ccc(NC(C)=O)cc2OC[C@@H](C)NC[C@H]1C | -8.55% (inactive) |
